Most compounds without a hit are left out; they make up all but 15% or so of the library.
ELG1 repair inh – ELG1-dependent DNA repair inhibition. HEK293T ELG1-luciferase reporter, luminescence, 16 h; DNA damage induced by 5-fluorouridine. Potency, µM (series often up to 46.1 µM), for inactives: at the highest dose activity change, negative = inhibition, most hits filed as inhibitors. AID 504467. hit rate 2.3% among 330,000; note: nearly all actives have a fitted effect of over 55% in size
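Overnight (16 hr) co-exposure of 2,000 cells/well to 5-fluorouridine and compound at 37 °C preceded detection. Luciferase was quantified via ONE-Glo luminescence; loss of signal denotes inhibition.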
VP16 counter – counter-screen for ROR gamma inhibitors: Gal4-VP16 reporter; Drosophila S2 Gal4-VP16 UAS-luciferase, luminescence, 20 h; Potency, µM (top dose mostly 53.6 µM), without a hit: at the highest dose activity, negative = inhibition, hits mostly inhibitors; hit rate 3.5% among 310,000;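 note: Gal4-VP16 expression switched on by copper sulfate through the metallothionein promoter; nearly all actives have a fitted effect of over 50% in size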
RORgamma inh – ROR gamma (mouse) transcription inhibition | P51450 | Drosophila S2 Gal4-RORgamma UAS-luciferase reporter, 20 h | Potency, µM (doses to about 53.6 µM), without a hit: at the top dose activity change, negative = inhibition, usual class: inhibitors | hit rate 5.4% among 310,000 | AID 2551; note: nearly all actives have a fitted effect of over 60% in size
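In this cell-based reporter format, copper sulfate (700 uM final) drives Gal4–ROR gamma fusion expression from a metallothionein promoter in Drosophila Schneider cells; compounds preincubated 1 hr, reporter read after 20 hr at ambient temperature.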
TDP1 cell noCPT – qHTS for Inhibitors of human tyrosyl-DNA phosphodiesterase 1 (TDP1): qHTS in cells in absence of CPT. DT40 Tdp1-/- hTDP1 cells, no CPT, ATP luminescence, 48 h. Potency, µM (top dose mostly 46.2 µM), inactives show at the top dose activity change, negative = growth inhibition, most hits filed as inhibitors. hit rate 15% among 420,000; note: nearly all actives have a fitted effect of over 55% in size
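Cells were dispensed at 400 per well, compounds added by pin tool, plates incubated ≥48 hr at 37 °C, then CellTiter-Glo added for 30 min at room temperature before luminescence reading. Line: DT40 Tdp1-/- complemented with hTDP1; camptothecin omitted.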
TDP1 cell CPT – DT40-hTDP1 cell growth loss with CPT | hit rate 12% among 420,000 | Potency, µM (doses to about 46.2 µM), without a hit: at the highest dose activity change, negative = growth inhibition, actives largely listed as inhibitors | chicken DT40 Tdp1-/-;hTDP1 cells + 20 nM CPT, ATP luminescence, 48 h | AID 686979; note: nearly all actives have a fitted effect of over 55% in size
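Cell growth measured by CellTiter-Glo luminescence after a minimum 48 h, 37 C compound exposure with 20 nM CPT in Tdp1-knockout DT40 cells stably expressing hTDP1, seeded 400/well; qHTS titration format.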
12-LOX inh – inhibitors of human 12S-lipoxygenase ALOX12; hit rate 1.1% among 580,000; P18054; AID 1671190; purified 12hLO, xylenol orange hydroperoxide absorbance; Potency, µM (titrated, usually from 108 µM), without a hit: at the top dose activity change, negative = inhibition, actives largely listed as inhibitors
Target sequence (P18054 whole entry, looked up): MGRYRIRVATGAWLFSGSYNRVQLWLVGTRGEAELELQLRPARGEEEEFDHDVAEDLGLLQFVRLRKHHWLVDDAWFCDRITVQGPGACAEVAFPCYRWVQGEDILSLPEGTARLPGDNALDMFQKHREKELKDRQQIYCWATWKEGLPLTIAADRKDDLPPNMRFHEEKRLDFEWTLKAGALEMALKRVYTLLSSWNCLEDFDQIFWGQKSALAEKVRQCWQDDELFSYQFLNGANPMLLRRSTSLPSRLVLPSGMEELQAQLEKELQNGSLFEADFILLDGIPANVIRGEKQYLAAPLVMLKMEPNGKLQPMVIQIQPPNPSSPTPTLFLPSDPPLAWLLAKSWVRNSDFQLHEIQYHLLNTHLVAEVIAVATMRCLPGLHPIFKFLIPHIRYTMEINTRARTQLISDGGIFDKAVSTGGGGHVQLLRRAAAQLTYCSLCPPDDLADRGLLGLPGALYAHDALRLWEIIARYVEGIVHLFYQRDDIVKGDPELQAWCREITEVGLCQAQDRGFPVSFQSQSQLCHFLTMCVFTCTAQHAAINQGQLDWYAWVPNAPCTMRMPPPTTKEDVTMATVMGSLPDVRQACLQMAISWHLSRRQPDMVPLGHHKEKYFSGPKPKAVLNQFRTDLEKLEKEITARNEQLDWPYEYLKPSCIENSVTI
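Purified human 12hLO at 150 nM in 25 mM Hepes, 0.01% Triton X-100, pH 7.0, preincubated 15 min at room temperature with compound. Reaction started with 40 uM arachidonic acid, 30 min at room temperature. Hydroperoxide measured by Fe-xylenol orange, 573/405 nm absorbance ratio.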
An asterisk follows results filed as active; ? = inconclusive; . = no result given; [ ] = remark or other dose. Calls come from the whole dose curve; as a rule, active = well fitted curve in the direction sought with a large enough effect; inconclusive = small, poorly fitted or top-dose-only effect, or another doubt; inactive = no such curve, though single readings can be large; an effect the other way counts as inactive or inconclusive. % is set by controls: 0 for no effect and ±100 for the full control effect; potency is the fitted concentration of half-maximal effect.

SMILES	ELG1 repair inh	VP16 counter	RORgamma inh	TDP1 cell noCPT	TDP1 cell CPT	12-LOX inh
CCOc1ccc2c(n1)CCN(C(=O)Cc1cccc(C)c1)C2	.	.	.	.	.	0%
FC(F)(F)c1cccc(-c2noc(CN3CCOCC3)n2)c1	?	12%	-1%	-16%	-13%	-1%
CCCc1[nH]n(-c2nc3ccccc3s2)c(=O)c1C=NCCN1CCOCC1	?	-19%	?	1%	-13%	-17%
CC(C)C(c1nnnn1Cc1ccc2c(c1)OCO2)N1CCN(C)CC1 (centres undefined)	0%	-6%	-18%	-9%	-1%	50%
CCOC(=O)c1ccc(N2CSC3=C(C#N)C(c4cccs4)CC(=O)N3C2)cc1 (centres undefined)	26%	16%	14%	-12%	-19%	18µM*
Cc1nnc(Cc2ccco2)c2n[nH]c(C)c12	.	.	.	?	?	-2%
Cc1ccc(C(=O)NC(C)CCc2ccccc2)cc1[N+](=O)[O-] (centres undefined)	?	?	0%	?	?	-1%
O=C(NCc1nc2ccccc2[nH]1)C1=C[C@@H](c2ccccc2)C[C@@H](OCCCCO)O1	-6%	1%	0%	?	10%	-4%
C=CCN(C)NC(=S)Nc1ccccc1	0%	10µM*	5µM*	-13%	9%	10%
CCCCCCCCCCOC(=O)Cn1c(COc2ccccc2C)[n+](C)c2ccccc21	?	16µM*	?	1µM*	1.6µM*	.
CN(C)CCCNC(=O)C(=O)Nc1ccc2c(c1)N(S(=O)(=O)c1cccs1)CCC2	4%	.	.	?	?	2%
CN(Cc1cn(-c2ccccc2)nc1-c1ccc2c(c1)OCO2)Cc1nccn1C	?	11µM*	11µM*	23µM*	26µM*	-2%
COc1ccc(C(C)=O)cc1Cn1c(C)c(C(=O)NCc2ccc3c(c2)OCO3)sc1=O	.	.	.	?	?	-6%
O=C(NCc1cccnc1)c1ccc(-c2cc3ccccc3oc2=O)cc1	2%	-8%	43%	?	12µM*	-9%
CC1CC(C)CN(C(=O)CCCn2c(=S)[nH]c3ccccc3c2=O)C1 (centres undefined)	?	13µM*	7.9µM*	-22%	-24%	0%
Cc1cnc(C(=O)NCC23CCC=C2N(C)C(=O)CC3)cn1 (centres undefined)	.	.	.	.	.	5%
CC12CCC(=O)N1C(C(=O)Nc1nc3ccc(F)cc3s1)CS2 (centres undefined)	?	.	.	10µM*	-15%	?
CCOc1ccccc1N1CCN(C(=O)c2ccc(Cl)c(S(=O)(=O)N3CCCCC3)c2)CC1	23µM*	.	.	?	?	7%
CCCCc1ccc(NC(=S)Nc2ccc(Nc3ccc(OC)cc3)cc2)cc1	?	1.6µM*	1.1µM*	21µM*	18µM*	35µM*
Cc1nnc(NC(=O)CSc2nc(CC(C)C)nc3c2c(=O)n(C)c(=O)n3C)s1	-20%	6%	-21%	10µM*	16µM*	-3%
CCC1(CC)Cc2ccccc2-c2nc(CN(C)C)[nH]c(=O)c21	?	7.1µM*	6.3µM*	16µM*	?	119%
CC1CN(Cc2ccc(C#N)cc2Cl)CC(C)O1 (centres undefined)	1%	-1%	-2%	-24%	-4%	?
Cc1nccc(-c2ccc(-n3cnc4ccccc43)cc2)n1	10µM*	?	39%	?	?	4%
CC1CN(C(=S)Nc2cccc(Cl)c2Cl)CC(C)O1 (centres undefined)	-7%	?	18µM*	21%	0%	4%
Cc1ccc(SC(=O)c2ccccc2)cc1	.	.	.	.	.	37%
SMILES	ELG1 repair inh	VP16 counter	RORgamma inh	TDP1 cell noCPT	TDP1 cell CPT	12-LOX inh
COc1ccc(-c2cc(C(=O)NCC3CCCO3)c3cc(C)ccc3n2)cc1 (centres undefined)	-29%	?	1%	16µM*	-5%	-1%
CCOC(=O)c1cc(-c2ccccc2)sc1NC(=O)COC(=O)c1ccc(Cl)c(S(N)(=O)=O)c1	-4%	-3%	-2%	?	-23%	.
S=C(Nc1cccc(Cl)c1Cl)N1CCCC1	11%	-2%	-36%	16%	-16%	?
CCOc1ccc2oc(C(=O)O)c(C)c2c1	?	-16%	8%	-5%	10%	-9%
CC(C(=O)NCc1ccccc1)n1ccc2cc(S(=O)(=O)N3CCCC3)ccc21 (centres undefined)	.	.	.	18µM*	?	-1%
N#Cc1ccc(C(=O)NCCCSc2ccccc2)cc1	-4%	-10%	-4%	21µM*	?	1%
Cn1c(=N)n(CC(=O)c2ccc(Br)s2)c2ccccc21	?	2%	23%	18µM*	26µM*	10%
O=C(NC1CCCCC1)c1ccc(CSc2nc3ccncc3n2Cc2ccccc2F)cc1	.	.	.	?	?	-5%
CCCNC(=O)C1(C)CCN1C(=O)c1ccccc1CCc1ccccc1 (centres undefined)	.	.	.	?	?	10%
O=C(c1cccc(C(F)(F)F)c1)N1CCC(c2nn(-c3ccc(Cl)cc3)c(=O)[nH]2)CC1	.	.	.	.	.	10µM*
CC(NC(=O)NC(=O)c1ccc(Cl)cc1)c1ccccc1 (centres undefined)	-3%	.	.	?	?	0%
Cc1ccc(C=C2C=C(c3ccccc3)OC2=O)cc1	.	.	.	26µM*	?	-20%
CCc1ccc(-c2cc(C(=O)NCC3CCCO3)c3cc(C)ccc3n2)cc1 (centres undefined)	.	.	.	.	.	-15%
CCOc1ccccc1CNC(=O)Cn1ccc2cc(S(=O)(=O)N3CCCCCC3)ccc21	-29%	?	31%	2.9µM*	8.2µM*	-27%
Cc1ccc(-c2cc(NC(=O)c3ccccc3[N+](=O)[O-])n[nH]2)cc1	12%	4%	?	21µM*	?	2%
Cc1ccc(-c2ccc(=O)n(Cc3noc(C(=O)NC(C)Cc4ccco4)n3)n2)cc1 (centres undefined)	.	.	.	.	.	4%
Cc1cc(OC(=O)c2c(C)cc(OC(=O)c3c(C)cc(O)cc3O)cc2O)cc(O)c1C(=O)O	.	.	.	-11%	12%	35µM*
CCOc1ccc(-c2nnc(SCC(=O)NC3CCCCC3)nc2-c2ccc(OCC)c(OC)c2)cc1OC	.	.	.	-27%	-6%	8%

Source: PubChem (National Center for Advancing Translational Sciences (NCATS))
